p53ts 39C kill – kills p53ts cells at the nonpermissive temperature; 1.5% of 130,000 active; H1299-p53A138V viability at 39C, ATP luminescence, 24 h; Potency, µM (doses to about 46.1 µM), inactives show at the highest dose activity change, negative = cell killing, hits mostly cytotoxic; further: on the % scale 0 is the no-effect control and ±100 the full control effect; nearly all actives have a fitted effect of over 55% in size
p53ts 32C tox – cytotoxicity in p53ts cells at permissive temperature; H1299-p53A138V at 32C, ATP luminescence viability, 24 h; Potency, µM (series often up to 46.1 µM), for the others: at the highest dose activity change, negative = cytotoxicity, usual class: cytotoxic; 0.93% of 130,000 active;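 further: 0% = DMSO and -100% = full killing by reference compound; nearly all actives have a fitted effect of over 55% in size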
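Viability by ATPlite luminescence after 24 h compound treatment (up to 46 uM) at the permissive 32C. Cells are H1299 carrying p53 A138V. Scale runs from DMSO basal to 100 uM tamoxifen as full kill; AC50 from Hill fits.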
Peg3 imprint – inducers of genomic imprint erasure in mouse ES cells. Potency, µM (top dose mostly 60.7 µM), for the others: at the highest dose activity change, positive = activation, usual class: activators. mouse ES Peg3-LacZ reporter, beta-gal luminescence, 40 h. AID 1948. 0.02% of 110,000 active
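Readout: BetaGlo luminescence (5 min, room temp) for LacZ from the normally silent maternal Peg3 allele in female Peg3LacZ-Neo ES cells. Cells 300/well, 40 h, 37C, 5% CO2. Data normalized per plate to negative controls.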
* marks the source's active call; other numbers are inactive results; ? = inconclusive; . = not tested or not shown; [ ] = remark or other dose. In the library only some 1.8% were active in any assay of this set; here they are far more common. The call rests on the fitted dose curve; in most records, active means well fitted curve in the direction sought with a large enough effect; inconclusive means small, poorly fitted or top-dose-only effect, or another doubt; inactive means no such curve, though single readings can be large; an effect the other way counts as inactive or inconclusive. Potency means the concentration at half of the fitted maximal effect.

SMILES	p53ts 39C kill	p53ts 32C tox	Peg3 imprint
CCOC(=O)c1ccc2nc(NC(=O)c3ccco3)sc2c1	?	?	-84.8%
Cc1ccc(OCC(=O)Nc2ccc3nn(-c4ccc(C)cc4)nc3c2)cc1	-2.8%	-3.8%	-13.1%[10.9 µM]
CCN1CCc2nc(NC(=O)c3ccc4c(c3)OCCO4)sc2C1	?	?	-30.1%
Cc1ccccc1Cn1c(CN2CCC(C(=O)NCCc3ccccc3)CC2)cc2ccccc21	-11.5%	13.9%	-15.1%[10.9 µM]
CCOc1ccc2nc(NC(=O)COC)sc2c1	?	?	-68.5%
CN(C)CCCN1c2ccccc2Sc2ccccc21	?	8.5%	-14.4%
COc1cc(N=c2c([N+](=O)[O-])nn(-c3ccc4c(c3)OCCO4)n2O)cc(OC)c1	11.2µM*	.	.
COc1ccc(S(=O)(=O)NCc2ccc3c(c2)CCN3C(=O)c2ccc(C)cc2)cc1Cl	?	28.5%	-14.7%[10.9 µM]

Screening data deposited in PubChem BioAssay by National Center for Advancing Translational Sciences (NCATS).
